Consider 44 sequences from article PMC7819943, “Rice protein-binding microarrays: a tool to detect cis-acting elements near promoter regions in rice”.

The full ranking holds about 68,000 sequences; the median of “fluorescence intensity (a.u.)” is about 9,100, and the highest 2% start at about 16,000. Shown is part of a subset that was picked to be rich in the highest values.

OsWRKY34, sequence (Q0JBA9 entry or part of it): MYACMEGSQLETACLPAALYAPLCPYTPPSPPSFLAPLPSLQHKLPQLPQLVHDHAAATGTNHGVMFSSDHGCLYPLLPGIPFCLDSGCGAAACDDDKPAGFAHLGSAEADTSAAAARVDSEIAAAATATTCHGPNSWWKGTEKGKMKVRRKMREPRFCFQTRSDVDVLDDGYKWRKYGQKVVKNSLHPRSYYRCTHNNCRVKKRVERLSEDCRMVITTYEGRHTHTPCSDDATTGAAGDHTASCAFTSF

In the test the target is OsWRKY34 (Oryza sativa, UniProt Q0JBA9 1-250). Put plainly: protein-binding microarray (RPBM); PBS, 2% BSA, 51.3 ng/ul salmon testes DNA, 50 uM zinc acetate, 200 nM TF, 25 C, 1 h; high values mean tight binding. The conditions noted are these: protein: recombinant; tags: N-terminal polyhistidine and DsRed monomer fusion (pET32a); label: CyDye5-dUTP incorporated in the synthesized complementary strand; 3' TTTTT single-stranded linker to array surface; dsDNA, one strand shown. In short, it runs like this:
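In PBS with 2% BSA, salmon testes DNA and 50 µM zinc acetate, 200 nM protein was incubated on a custom Agilent array at 25 °C for 1 h and then washed off. The array had been made double-stranded by primer extension with Cy5-dUTP and blocked with 2% BSA. The proteins were transcription factors fused N-terminally to polyhistidine and DsRed, expressed in E. coli BL21-CodonPlus and purified on Ni–NTA. The binding signal is per-feature fluorescence intensity (arbitrary units) from an Axon 4000B scanner.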
“AGTTCACTTTAGGTCCCTCTATTTGTCGTCCAGTCTGATTCGGAGTCACCTAGTGCAG”: the binding signal is 8180 fluorescence intensity (a.u.).
Next, “CTCTACTATCGATCTTTTTTCCACGTCGGTCGCGGCTTTTCGGAGTCACCTAGTGCAG”: 9580 fluorescence intensity (a.u.); “ACGCCGTTGACTTTTTAAGCAACATTTGACCATTCGTTTTCGGAGTCACCTAGTGCAG”: 30000 fluorescence intensity (a.u.); “ATATACAGATTTCGATCGGCGACGTTAGTGATCAGCTGGGCGGAGTCACCTAGTGCAG”: 35200 fluorescence intensity (a.u.).
Next, “AGTCAGTGGGTAAATTCTTTAAAAACTCCTATGTTTTTTCCGGAGTCACCTAGTGCAG”: 9550 fluorescence intensity (a.u.); “TACTGGTTCTACTTGATCTTATTTATCTTTTTATTCTATTCGGAGTCACCTAGTGCAG”: 10100 fluorescence intensity (a.u.).
For the sequence “GATAGGGTTAGCAGGGTGGGAAAATATATTTATTATAGTTCGGAGTCACCTAGTGCAG”, the binding signal is 18700 fluorescence intensity (a.u.).
Under “TACCACCACTGTTCGTTTCGTTTGTTGGGTTTCGGTCATCCGGAGTCACCTAGTGCAG” stands 8360 fluorescence intensity (a.u.); under “TCCCACGATTTCCTTTCCTGCTTTTCTCATCCCTTTTGTTCGGAGTCACCTAGTGCAG”, 16500 fluorescence intensity (a.u.); under “ATAAGACGAACGGTCAAATATGTGCTAAAAAGTCAACGGTCGGAGTCACCTAGTGCAG”, 16400 fluorescence intensity (a.u.).
Next, “GGCGTGTTGTGTTCGGGTGGGTGCTGCGCAGGCTGCTGTACGGAGTCACCTAGTGCAG”: 17300 fluorescence intensity (a.u.).
Under “ATGTTCAGTAGTTAAAGAGGATACTGGCCACATGCTTGACCGGAGTCACCTAGTGCAG” stands 8790 fluorescence intensity (a.u.).
For “GGAGAAAAAGGGGAGGGAGGGAGATGATGACGTGTAGGGGCGGAGTCACCTAGTGCAG”, the binding signal is 8550 fluorescence intensity (a.u.).
Next, “TTCTCCACGGCAAACCACCACCGGCGTCACCAGCCCACCACGGAGTCACCTAGTGCAG”: 8110 fluorescence intensity (a.u.); “AGGCTACACTATTAAACTTGCTCTTCTCAAGCTACTTCAACGGAGTCACCTAGTGCAG”: 8190 fluorescence intensity (a.u.).
Next, “CATTTAATCTCCTCGTTACCGCTCAATTAACGCACCGATTCGGAGTCACCTAGTGCAG”: 8880 fluorescence intensity (a.u.); “GCGTGTTTTTCTACCCGATCGACCTTCTGATTTTGGCTATCGGAGTCACCTAGTGCAG”: 11100 fluorescence intensity (a.u.).
Next, “CTCTCCTCTCATCTCATCTCATCTCCAAGGCTGGTCTTTACGGAGTCACCTAGTGCAG”: 8320 fluorescence intensity (a.u.); “ACCTTTGCTCACGATCCCAATGGCTTTAATTATGTACCACCGGAGTCACCTAGTGCAG”: 8830 fluorescence intensity (a.u.); “GCCCGCTGCTCTGCTCTCTCATCTTTTATCTCACTAAAATCGGAGTCACCTAGTGCAG”: 8960 fluorescence intensity (a.u.).
For the sequence “CATTTAAATCGCCATCACTCCGCGCGCTCTCCCATCCATCCGGAGTCACCTAGTGCAG”, the binding signal is 8870 fluorescence intensity (a.u.).
Next, “TTCGGGGAGGGTTTTCGGGGACAGCAGCTGCGGGCTTAAACGGAGTCACCTAGTGCAG”: 18700 fluorescence intensity (a.u.); “GAAAAATCTTTCCAGTGGTAGTGTGTTGCTCTCGGCCTCGCGGAGTCACCTAGTGCAG”: 8320 fluorescence intensity (a.u.).
Next, “CGTTGACTCCATCTCTTTAACATATTTTAGGAGCATGCTTCGGAGTCACCTAGTGCAG”: 8610 fluorescence intensity (a.u.); “TCCTTAGCTCCGCGGATTTGTTCACCATCACCACCATCACCGGAGTCACCTAGTGCAG”: 8780 fluorescence intensity (a.u.); “ATCCCGCTTATCCCACTTCTAATTCATTTTTTCTTTTAAACGGAGTCACCTAGTGCAG”: 10900 fluorescence intensity (a.u.).
For the sequence “TCCTCTTGCAATCATTCACTCTCCTTGCTCGATTCTATAACGGAGTCACCTAGTGCAG”, the binding signal was 11300 fluorescence intensity (a.u.).
As for “GTGGGAGGGAGGGCGGCGAGCTGCGCGGCGAACCTCGAGCCGGAGTCACCTAGTGCAG”, the binding signal is 8120 fluorescence intensity (a.u.).
Under “TCTCCCTCAGTTACTGCCTTGCTCCCCAACCCCAGGAGCACGGAGTCACCTAGTGCAG” stands 9230 fluorescence intensity (a.u.); under “TTTGACGCCGTTGACTTTTTTAAACATGCTTGATCATTCACGGAGTCACCTAGTGCAG”, 13700 fluorescence intensity (a.u.); under “GACCACTAGCAGCCTCGTAACGTTTGCCTCATTTCATCAGCGGAGTCACCTAGTGCAG”, 10500 fluorescence intensity (a.u.).
Next, “CCTTCTATTTTTCCGTCACATCAAATGTTTGGACACATGTCGGAGTCACCTAGTGCAG”: 9670 fluorescence intensity (a.u.).
Turning to “GCAGTCGGTTCGCGTTTGTTTTTTTTCTTTCTTTCTTTTTCGGAGTCACCTAGTGCAG”, the binding signal was 18400 fluorescence intensity (a.u.).
Under “CAGAGCTCTTCCTGCTGTACCTACCAAGCTCTTACTTTGACGGAGTCACCTAGTGCAG” stands 8060 fluorescence intensity (a.u.); under “TTCTCTCCCTCCCGGCCGCCGCCCCGCCCCGCCCATCTTGCGGAGTCACCTAGTGCAG”, 9110 fluorescence intensity (a.u.); under “CCGTTTCAAAATGTTTGACACCGTTGACTTTTTAGTACGTCGGAGTCACCTAGTGCAG”, 21100 fluorescence intensity (a.u.).
Next, “TGGTGGTTTTCGTCGTCGTCGTCGTCGTCGGCTTCATATACGGAGTCACCTAGTGCAG”: 10100 fluorescence intensity (a.u.).
Turning to “GGCGGCGCGGGTTTAGCGGGATGGGGAGGCGGCGAGTGGCCGGAGTCACCTAGTGCAG”, the binding signal is 8140 fluorescence intensity (a.u.).
Next, “CTCTACTTCTAATATTCCTTATTTTTTTAATTCCGAATTTCGGAGTCACCTAGTGCAG”: 8800 fluorescence intensity (a.u.); “ATACCACCTTATATACTTTGCCAAAACCACCTTTTCCAAGCGGAGTCACCTAGTGCAG”: 9040 fluorescence intensity (a.u.); “CGTTGGAACGTGCGGGTGTGGGGAAACTGAGGGTGAGGATCGGAGTCACCTAGTGCAG”: 8600 fluorescence intensity (a.u.).
“GACGAATGGTCAAACACGTACTAAAAAGTCAACGGTGTCACGGAGTCACCTAGTGCAG”: the binding signal is 12200 fluorescence intensity (a.u.).
“ATCGGTGGTGGTGGTGGTGGTGGCCATGAGTCTCGTTTGACGGAGTCACCTAGTGCAG”: the binding signal is 27500 fluorescence intensity (a.u.).
Under “ATGGTGGCCGGTCTTTTTTCCTCTTCGCTCGATGCCAAAACGGAGTCACCTAGTGCAG” stands 8270 fluorescence intensity (a.u.).
